Where “and” joins values, the source holds several entries; their conditions need not be identical. Equal entries are not always repeated. The campaign covered roughly 340,000 compounds. About 6,200 (1.8%) were called active. Another 10% or so got no clear call; they are omitted. The full list was thinned out, with actives kept by preference. Values without a mark were called inactive. The call rests on the fitted dose curve; in most records, active means well fitted activation curve with a large enough effect; inconclusive means small, poorly fitted or top-dose-only effect; inactive means no such curve, though single readings can be large or run the other way.
Assay: A quantitative high throughput screen for small molecules that induce DNA re-replication in SW480 colon adenocarcinoma cells. Further: nearly all actives have a fitted effect of over 55% in size. On re-replication activation: % of control where 0% means no effect.
Details: Hoechst DNA content imaging, 48 h; series mostly up to 46.1 µM; re-replication activation: at the top concentration
Procedure, shortened: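 Image-based DNA-content assay: after two days of treatment, nuclei were labelled with the DNA dye Hoechst and imaged, and hits were compounds raising the count of nuclei showing high fluorescence intensity.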
Potency means the concentration at half of the fitted maximal effect.

| SMILES | re-replication activation | Potency |
| --- | --- | --- |
| Cc1c(CC(=O)NCCCCCC(=O)O)c(=O)oc2cc3occ(-c4ccccc4)c3cc12 | -3.23% | – |
| COc1ccc(Nc2nnc(C)c3ccccc23)cc1 | -1.06% | – |
| Cc1cc(C(=O)Nc2ccccc2N2CCOCC2)c2ccccc2n1 | -21.9% | – |
| COCCN(C(=O)CSCc1ccc(C)cc1)c1c(N)n(CC(C)C)c(=O)[nH]c1=O | -13.4% | – |
| CC(C)n1cnc2c(NCc3ccccc3)cc(OCC3CCN(C)CC3)cc21 | 9.3% | – |
| CC[C@]12c3[nH]c4cc(CCC(=O)N(C)C)ccc4c3CCN1C(=O)[C@@H](CC(=O)NCCCN(C)C)C[C@@H]2C(=O)N1CCN(C(=O)c2ccco2)CC1 | 20.5% | – |
| CC(NC(=O)C(=O)N/N=C/c1ccc(Cl)cc1)c1ccccc1 (configuration not stated) | 3.87% | – |
| C[n+]1cccc(C(=O)O)c1 | -9.96% | – |
| Cc1cc(C)nc(N/N=C/c2ccncc2)n1 | -5.1% | – |
| COc1cccc(NC(=O)COc2cccnc2[N+](=O)[O-])c1 | 3.79% | – |
| CCN1CCN(CCNC(=O)c2ccc(/C=C3/Sc4ccccc4N(Cc4cccc(C)c4)C3=O)cc2)CC1 | – | 20.6 µM (active) |
| CCCCCOc1ccc(CSC2=NCCN2)cc1[N+](=O)[O-] | – | 5.8 µM (active) |
| Cc1nnc(Sc2nc3c(c(=O)[nH]c(=O)n3C)n2Cc2ccccc2)s1 | -6.16% | – |
| Nc1ccc2c(c1)C(=Cc1cccnc1)c1ccccc1-2 | 2.27% | – |
| CCCNC(=S)NC1CC2CCCC(C1)N2CC(C)C (configuration not stated) | – | 20.6 µM (active) |
| Cc1ccc(C(=O)CSc2ccccc2C(=O)O)cc1 | 1.14% | – |
| Cc1ccc(CCC(=O)Nc2ncc(Cc3cc(Cl)ccc3Cl)s2)o1 | – | 1.64 µM (active) |
| Cc1ccc(S(=O)(=O)Nc2nc(C)cc(N/N=C/c3ccc(O)cc3)n2)cc1 | -6.5% | – |
| Cc1nc(Cl)cc(N/N=C/c2ccccc2)n1 | -0.738% | – |
| CC(C)CN1CC(C)C(=O)N(c2ccccc2)C1=S (configuration not stated) | 0.56% | – |
| O=C(Nc1ccc(Cl)cc1)C1c2cccc[n+]2CC(=O)N1Cc1ccc2c(c1)OCO2 (configuration not stated) | – | 23.1 µM (active) |
| O=C(CN1CCN(c2ccccc2O)CC1)NC(=O)NCc1ccccc1 | 14.8% | – |
| CC1=C(C)CC(C(=O)NNC(=O)c2ccccc2O)C(C(=O)O)C1 (configuration not stated) | 2.89% | – |
| COC(=O)Nc1nc2ccc(Sc3ccccc3)cc2[nH]1 | – | 640 nM (active) and 2.06 µM (active) |
| C=CCn1c(SCC(=O)c2c(N)n(C)c(=O)n(C)c2=O)nc2sc(CC)cc2c1=O | -1.6% | – |

| SMILES | re-replication activation | Potency |
| --- | --- | --- |
| CC(C)(C)OC(=O)c1c(N)n(CCCN2CCCC2=O)c2nc3ccccc3nc12 | -6.4% | – |
| S=c1[nH]c(-c2cccs2)cn1-c1ccccc1 | -22.2% | – |
| COc1ccc(NS(=O)(=O)c2ccc(N3CCOCC3)c(NC(=O)/C=C/C(=O)O)c2)cc1 | 1.18% | – |
| Clc1ccc(CN2CCN(/N=C/c3cccnc3)CC2)cc1 | -3.04% | – |
| CCOC(=O)c1ccccc1OC(=O)Oc1ccccc1C(=O)OCC | -5.07% | – |
| Cc1cc(C)nc(S/C=C/C(=O)c2ccccc2)n1 | – | 4.61 µM (active) |
| Cc1ccc(-n2c(O)c(C=Nc3ccc(S(=O)(=O)Nc4ncccn4)cc3)c3ccccc3c2=O)cc1C | -2.11% | – |
| CN(Cc1ccccc1)C(=O)COC(=O)/C=C/c1ccc2c(c1)OCO2 | -5.02% | – |
| CCOC(=O)C1=C(C)c2ccccc2OC1C(=O)OCC (configuration not stated) | 1.25% | – |
| COC(=O)COc1cccc2c(=O)n(CC(=O)NCc3ccccc3)ccc12 | – | 2.59 µM (active) |
| O=C1NCC(=O)N(Cc2ccccc2)/C1=C/c1ccccc1 | 24.2% | – |
| O=C1Cc2cc(S(=O)(=O)Nc3cccc(F)c3)ccc2N1 | -6.13% | – |
| O=C(CC1NCCNC1=O)Nc1ccc(Oc2ccccc2)cc1 (configuration not stated) | 6.95% | – |
| O=C(c1cnccn1)N1CCN(S(=O)(=O)c2cccc(Cl)c2)CC1 | -0.271% | – |
| O=C(O)c1ccc(NC(=O)C2CCCCC2)cc1 | -5.52% | – |
| CCN(CC)CCCC(C)n1c2nc(=O)[nH]c(=O)c-2nc2cc(Cl)ccc21 (configuration not stated) | – | 11.6 µM (active) |
| COc1ccccc1NC(=O)CN(c1ccccc1OC)S(=O)(=O)c1ccccc1 | -10.6% | – |
| Oc1ccccc1CN1CCN(C(c2ccccc2)c2ccccc2)CC1 | 2.09% | – |
| CCN(CC)C(=O)[C@H]1CC(CC(=O)NCc2ccco2)C(=O)N2CCc3c([nH]c4ccccc34)[C@]12C (some centres not stated) | 0.301% | – |
| Cc1ccc2c(c1)C1C[N+](C)(CC(=O)c3ccccc3)CCC1N2C(=O)c1ccccc1Cl (configuration not stated) | -5.17% | – |
| CC1CCCCC1NC(=O)COc1ccc(C#N)cc1 (configuration not stated) | 13.5% | – |
| COc1ccc(S(=O)(=O)N(CC(=O)N/N=C/c2ccccc2C(=O)O)c2ccccc2OC)cc1 | -2.38% | – |
| Cc1ccc(S(=O)(=O)NC2CCCCCC2)cc1 | 1.2% | – |
| CCC1([N+](=O)[O-])COC(c2ccc(C(C)C)cc2)OC1 (configuration not stated) | -14.6% | – |
| CC1C(C)N(C(=O)CCl)c2ccccc2N1C(=O)CCl (configuration not stated) | – | 5.17 µM (active) |

| SMILES | re-replication activation | Potency |
| --- | --- | --- |
| O=C(COC(=O)c1ccc(F)cc1)Nc1ccc2c(c1)OCO2 | -15.1% | – |
| CC[C@@]1(C(=O)OC)N[C@H](CN(C)C(C)=O)[C@@H]2C(=O)N(C)C(=O)[C@@H]21 | -9.49% | – |
| NS(=O)(=O)c1ccc(NC(=O)COC(=O)c2c3c(nc4ccccc24)/C(=C\c2ccc4c(c2)OCO4)CCC3)cc1 | – | 7.31 µM (active) and 11.6 µM (active) |
| COc1ccc(CC(=O)N/N=C/c2cc([N+](=O)[O-])cc(Br)c2O)cc1 | -1.1% | – |
| C=CCCC(=O)N1C[C@H]2CON(C)[C@H]2C[C@H]1c1cccc(Nc2ccccc2)c1 | -6.4% [at 9.22 µM] | – |
| C/C=C/c1ccc(OCC(=O)NNC(=O)CN(C)S(=O)(=O)c2ccc(C)cc2)c(OC)c1 | -2.13% | – |
| O=C(COC(=O)Cc1ccc([N+](=O)[O-])cc1)NC1CCCCCC1 | -5.69% | – |
| NN=C(NN=Cc1ccccc1)c1ccccc1 | -1.92% | – |
| COc1ccc(CNC(=O)COC(=O)C(CCSC)N2C(=O)c3ccccc3C2=O)cc1 (configuration not stated) | 9.91% | – |
| Cc1ccc(O)c(-c2cc(C(=O)Nc3c(C)n(C)n(-c4ccccc4)c3=O)[nH]n2)c1 | – | 0.058 µM (active) |
| Nc1ncnc2c1cnn2C1CC(O)C(CO)O1 (configuration not stated) | 0.418% | – |
| CCNC(=O)c1ccc(OCC(=O)Nc2ccc(F)cc2)c(OC)c1 | -4.04% | – |
| Cc1ccc(O)c(CNc2nc3ccccc3[nH]2)c1 | -9.52% | – |
| O=C(N/N=C/c1ccccc1O)C1CCCC1 | – | 4.61 µM (active) |
| COc1ccc(Br)cc1/C=N/Nc1ccc(S(=O)(=O)Nc2ccccc2C(=O)O)cc1[N+](=O)[O-] | -2.84% | – |
| O=C1c2cccc3c([N+](=O)[O-])ccc(c23)C(=O)N1CC1CCCO1 (configuration not stated) | – | 5.8 µM (active) |
| O=C(COC(=O)c1c2c(nc3ccccc13)/C(=C\c1cccs1)CCC2)Nc1ccccc1Cl | – | 14.6 µM (active) and 13 µM (active) |
| Cc1cc(C)nc(SCC(=O)c2ccc(Cl)cc2)n1 | -3.92% | – |
| Cc1cccc(C(=O)NCC(=O)OCC(=O)N2CC3(C)CC2CC(C)(C)C3)c1 (configuration not stated) | 6.03% | – |
| CCCCSc1nc2ccccc2[nH]1 | -19.9% | – |
| CSCCC(NC(=O)c1ccccc1)C(=O)N1CCN(Cc2ccc(Cl)cc2)CC1 (configuration not stated) | -284% | – |
| Oc1ccc(/C=N/NC2=NCCCCC2)c(O)c1 | -5.14% | – |
| C/[N+]([O-])=C\c1ccc([N+](=O)[O-])o1 | – | 14.6 µM (active) |
| O=C(CCN1CCCCC1)N=Nc1c(O)[nH]c2ccccc12 | – | 18.4 µM (active) |
| Cc1ccc(S(=O)(=O)C2(S(=O)(=O)c3ccc(C)cc3)CCCC2)cc1 | – | 4.47 µM (active) |

| SMILES | re-replication activation | Potency |
| --- | --- | --- |
| O=C(OCCOc1ccccc1Cl)c1cc(S(=O)(=O)N2CCCCC2)ccc1N1CCOCC1 | -2.46% | – |
| Oc1ccc(Cl)c2c1CCC2 | 0.638% | – |
| O=C1CC(c2ccccc2)C(=O)N2C(=O)CC(c3ccccc3)C(=O)N12 (configuration not stated) | -19.3% | – |
| O=C(CC1SCCNC1=O)Nc1ccc(Cl)c(Cl)c1 (configuration not stated) | -3.76% | – |
| COc1ccc(CCNC(=O)Cn2c(=O)n(CC3CCCO3)c(=O)c3ccccc32)cc1OC (configuration not stated) | 4.93% | – |
| O=C(Cc1ccc(Cl)cc1)NC1CCS(=O)(=O)C1 (configuration not stated) | -9.59% | – |
| Cc1cn(COC/C=C/c2ccccc2)c(=O)[nH]c1=O | -0.895% | – |
| COc1ccc(/C=C/C(=O)Nc2cccnc2)cc1OC | -1.89% | – |
| COc1cc(C(=O)N2CCN(S(=O)(=O)c3ccc(C(C)C)cc3)CC2)ccc1OCC(=O)N1CCOCC1 | -23.8% | – |
| O=[N+]([O-])c1ccc(Sc2n[nH]c(-c3ccco3)n2)nc1 | -5.13% | – |
| O=C(NC(Nc1nc2ccc([N+](=O)[O-])cc2s1)(C(F)(F)F)C(F)(F)F)c1ccccc1 | – | 20.6 µM (active) |
| O=C(OCC(=O)N1CCN(c2ccccc2)CC1)c1ccc([N+](=O)[O-])s1 | 11.2% | – |
| C=CCn1c(SCc2ccccc2)nc2c1c(=O)[nH]c(=O)n2C | 3.01% | – |
| O=C(CC1Sc2ccccc2NC1=O)NNc1ccc(Cl)c(Cl)c1 (configuration not stated) | 26.7% | – |
| COC(=O)[C@]1(C)N[C@H](CN(C)C(=O)c2ccc(C(C)(C)C)cc2)[C@@H]2C(=O)N(C)C(=O)[C@@H]21 | -3.69% | – |
| COc1ccccc1C(=O)CSc1cccc[n+]1[O-] | -6.96% | – |
| CN1CCN(C(=O)c2ccc(-c3ccc(Br)cc3)o2)CC1 | 2.36% | – |
| O=C1C2C3C=CC(C3)C2C(=O)N1c1ncc([N+](=O)[O-])s1 (configuration not stated) | -1.99% | – |
| CC1CCCN(C(=O)CN2C(=O)c3ccccc3S2(=O)=O)C1 (configuration not stated) | -1.92% | – |
| COc1ccc(OCCNC(=O)c2cc(C3CC3)nc3c2cnn3C(C)C)cc1 | -6.37% | – |
| Cc1ccc(Cn2c(C)c3cnn(CC(=O)NCCN4CCOCC4)c(=O)c3c2C)cc1 | -3.76% | – |
| CCOc1ccc2nc(Nc3nc4ccc(NC(C)=O)cc4s3)sc2c1 | – | 18.4 µM (active) |

Source: PubChem BioAssay AID624297 (National Center for Advancing Translational Sciences (NCATS), 2012)
